From PubChem
IL-1B inflam inh = blocks inflammasome-driven IL-1 beta release; THP-1 LPS/ATP IL-1B secretion, AlphaLISA, 16 h; stronger effect = lower value; AID 743279; 360,000 tested, 4.7% active; activity change, % at 57.5 µM; in the data active means activity change below about -50%; inconclusive means mostly about -30% to -49%
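THP-1 cells pretreated 1 hr with compounds (up to 57.5 uM final), then stimulated with LPS (250 ng/mL final) plus ATP (1.25 mM final); secreted IL-1B measured by AlphaLISA after 16 hr, decreased signal indicating inhibition.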
HT1080NT lethal = kills 2HG-producing HT-1080-NT fibrosarcoma cells | 360,000 tested, 1.6% active | HT-1080-NT fibrosarcoma viability, CellTiter-Glo ATP luminescence, 48 h | Potency, µM (top dose mostly 46.1 µM), inactives show at the top dose activity, negative = less viability, most hits filed as cytotoxic;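 further: NT is the 2HG producing partner of a matched IDH1 knockdown line; potency means the concentration at half of the fitted maximal effect; 0% = DMSO-treated cells and -100% = media-only wells without cells; nearly all actives have a fitted effect of over 55% in size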
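HT-1080-NT; 750 cells/well; 5% FBS RPMI; 48 h compound, 37 degrees C; CellTiter-Glo luminescence; curve fitting and curve-class assignment.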
HT1080 IDH1KD tx = HT-1080 IDH1 knockdown cell toxicity (counter line) | HT-1080 IDH1 knockdown viability, ATP luminescence, 48 h | Potency, µM (titrated, usually from 46.1 µM), for the others: top-dose activity, negative = toxicity, hits mostly cytotoxic | 360,000 tested, 2% active;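 further: potency means the concentration at half of the fitted maximal effect; 0% = DMSO wells and -100% = cell-free medium wells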
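Using the IDH1-knockdown HT-1080 line run in the same batch and compound series as the NT line, viability after 48 h at 37 °C was determined by CellTiter-Glo luminescence and expressed as % activity.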
DT40 TDP1 CPT = DT40-hTDP1 cell growth loss with CPT; 420,000 tested, 12% active; Potency, µM (titrated, usually from 46.2 µM), inactives show at the highest dose activity change, negative = growth inhibition, most hits filed as inhibitors; chicken DT40 Tdp1-/-;hTDP1 cells + 20 nM CPT, ATP luminescence, 48 h; further: potency means the concentration at half of the fitted maximal effect; nearly all actives have a fitted effect of over 55% in size
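Cell growth measured by CellTiter-Glo luminescence after a minimum 48 h, 37 C compound exposure with 20 nM CPT in Tdp1-knockout DT40 cells stably expressing hTDP1, seeded 400/well; qHTS titration format.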
TDP1 cell noCPT = qHTS for Inhibitors of human tyrosyl-DNA phosphodiesterase 1 (TDP1): qHTS in cells in absence of CPT; DT40 Tdp1-/- hTDP1 cells, no CPT, ATP luminescence, 48 h; Potency, µM (titrated, usually from 46.2 µM), for the others: at the top dose activity change, negative = growth inhibition, hits mostly inhibitors; AID 686978, 2013; 420,000 tested, 15% active; further: potency means the concentration at half of the fitted maximal effect; nearly all actives have a fitted effect of over 55% in size
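Luminescent ATP content (CellTiter-Glo) served as the growth readout. Knockout chicken DT40 cells expressing human TDP1 were exposed to compounds without camptothecin for a minimum 48 hr at 37 °C.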
The depositor's hits bear a star. Most compounds without a hit are left out; they make up all but 19% or so of the library. Unless noted, the call rests on the fitted dose curve; in most records, active means well fitted curve in the direction sought with a large enough effect; inconclusive means small, poorly fitted or top-dose-only effect, or another doubt; inactive means no such curve, though single readings can be large; an effect the other way counts as inactive or inconclusive. Unless noted, on the % scale 0 is the no-effect control and ±100 the full control effect.

For COc1ccc(Nc2nnc(SCC3CCCCO3)s2)cc1 (stereo unspecified) the results were IL-1B inflam inh 0, HT1080NT lethal 4%, HT1080 IDH1KD tx 14%, DT40 TDP1 CPT -1% and TDP1 cell noCPT -3%.
COCCCNc1nc2c(c(=O)[nH]c(=O)n2C)n1CC(O)COc1ccccc1C (stereo unspecified) was read as IL-1B inflam inh 9, HT1080NT lethal -5%, HT1080 IDH1KD tx -3%, DT40 TDP1 CPT -18% and TDP1 cell noCPT -26%.
For CCn1c(CSc2nc3ccccc3s2)nnc1SCC(=O)c1ccc(O)cc1O the results were IL-1B inflam inh 31, HT1080NT lethal 6%, HT1080 IDH1KD tx -18%, DT40 TDP1 CPT inconclusive and TDP1 cell noCPT -6%.
`CC(C)c1[nH]nc2c1C(c1cccs1)C(C#N)=C(N)O2` (stereo unspecified) gave IL-1B inflam inh -86*, HT1080NT lethal inconclusive, HT1080 IDH1KD tx -19%, DT40 TDP1 CPT inconclusive and TDP1 cell noCPT inconclusive.
For COc1ccc(OCC(O)Cn2c(Nc3ccccc3)nc3c2c(=O)n(C)c(=O)n3C)cc1 (stereo unspecified) the results were IL-1B inflam inh -4, HT1080NT lethal 8%, HT1080 IDH1KD tx 7%, DT40 TDP1 CPT 1% and TDP1 cell noCPT -14%.
For ON=C1C2CC=C(c3ccccc3)C1CCC2 (stereo unspecified) the results were IL-1B inflam inh -58*, HT1080NT lethal -1%, HT1080 IDH1KD tx 3%, DT40 TDP1 CPT inconclusive and TDP1 cell noCPT -26%.
`C/C(=N\n1c(C)nc2ccccc2c1=O)c1ccc(C)o1` gave IL-1B inflam inh -4, HT1080NT lethal 8%, HT1080 IDH1KD tx 10%, DT40 TDP1 CPT -4% and TDP1 cell noCPT -20%.
`NS(=O)(=O)c1ccc(CCNC(=O)COC(=O)c2nc(Cl)ccc2Cl)cc1` gave IL-1B inflam inh 3, HT1080NT lethal 8%, HT1080 IDH1KD tx 1%, DT40 TDP1 CPT 22% and TDP1 cell noCPT 16%.
`O=C(CSC1=N/C(=C/c2ccc(Cl)c(Cl)c2)C(=O)N1c1ccccc1F)NC1CC1` gave IL-1B inflam inh -7, HT1080NT lethal 0%, HT1080 IDH1KD tx -8%, DT40 TDP1 CPT 16µM* and TDP1 cell noCPT 16µM*.
For CCOc1ccc2nc(SC3CC(=O)N(c4ccc(OC)cc4OC)C3=O)sc2c1 (stereo unspecified) the results were IL-1B inflam inh 29, HT1080NT lethal inconclusive, HT1080 IDH1KD tx inconclusive, DT40 TDP1 CPT 4.6µM* and TDP1 cell noCPT 3.3µM*.
O=C(c1cccc(Cl)c1)N1CCN(c2ccc3c(c2)C2CC3CCN2C(=O)OCc2ccccc2)CC1 (stereo unspecified) was read as IL-1B inflam inh -29, HT1080NT lethal inconclusive, HT1080 IDH1KD tx inconclusive, DT40 TDP1 CPT inconclusive and TDP1 cell noCPT 15µM*.
`CCc1nn(CC(=O)N2CCN(c3cccc(C(F)(F)F)c3)CC2)c(=O)c2cccn12` gave DT40 TDP1 CPT -13% and TDP1 cell noCPT -22%.
For CCOc1cc(N2CCOCC2)c(OCC)cc1NC(=O)[C@H](C)NC(=O)c1ccco1 the results were IL-1B inflam inh -13, HT1080NT lethal 6%, HT1080 IDH1KD tx 4%, DT40 TDP1 CPT -17% and TDP1 cell noCPT inconclusive.
For O=C(NC1CCCCC1)C(c1ccccn1)N(C(=O)c1csnn1)c1ccccc1 (stereo unspecified) the results were IL-1B inflam inh 14, HT1080NT lethal 5%, HT1080 IDH1KD tx 2%, DT40 TDP1 CPT -4% and TDP1 cell noCPT -6%.
Screening COc1ccc(C2C(C(=O)Nc3ccc4c(c3)OCCO4)c3ccccc3C(=O)N2C)cc1 (stereo unspecified) returned IL-1B inflam inh 13, HT1080NT lethal -5%, HT1080 IDH1KD tx -1%, DT40 TDP1 CPT -1% and TDP1 cell noCPT inconclusive.
COc1ccc(COC(=O)C2=C(C)NC(=O)NC2c2ccccc2OC(C)C)cc1 (stereo unspecified) was read as IL-1B inflam inh -10, HT1080NT lethal -21%, HT1080 IDH1KD tx -20%, DT40 TDP1 CPT -29% and TDP1 cell noCPT 18µM*.
Cc1ccc(-c2cc(C(=O)Nc3cccnc3)c3ccccc3n2)o1 was read as IL-1B inflam inh 8, HT1080NT lethal inconclusive, HT1080 IDH1KD tx inconclusive, DT40 TDP1 CPT 16µM* and TDP1 cell noCPT inconclusive.
`CCCCN1CC(c2nc3ccccc3n2CCCCOc2cc(C)ccc2C)CC1=O` (stereo unspecified) gave DT40 TDP1 CPT 16µM* and TDP1 cell noCPT 8.2µM*.
